Shown are actives, neighbours in structure and some others; about 5% of the full set was active somewhere.
EBI2 block: antagonists of human EBI2 receptor; 0.81% of 360,000 active; inhibition, % at 5 µM; AID 651636; EBI2 beta-arrestin recruitment, luminescence, 7a,25-OHC stimulated; in the data active means inhibition above about 38%;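 further: enzyme fragment complementation signal reports receptor beta-arrestin coupling in cells; 0% = agonist plus DMSO wells and 100% = wells without agonist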
SENP8 block-1: blocks human SENP8 cleavage of Nedd8 substrate; recombinant SENP8, Nedd8 substrate fluorescence; 0.64% of 360,000 active; Q96LD8; inhibition, % at 20 µM; in the data active means inhibition mostly above about 40%, no sharp cut-off; inactive means mostly below about 27%
SENP6 block: SENP6 protease inhibition. 1.8% of 330,000 active. Recombinant SENP6 catalytic domain, aminoluciferin luminescence. Q9GZR1. inhibition, % at 10 µM. AID 2599;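 active means inhibition above about 50% at the single tested dose, limit read from the data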;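 further: plate controls were DMSO wells with enzyme for no effect and DMSO wells lacking enzyme for full effect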
Target sequence (Q9GZR1 628-1112 limits assumed): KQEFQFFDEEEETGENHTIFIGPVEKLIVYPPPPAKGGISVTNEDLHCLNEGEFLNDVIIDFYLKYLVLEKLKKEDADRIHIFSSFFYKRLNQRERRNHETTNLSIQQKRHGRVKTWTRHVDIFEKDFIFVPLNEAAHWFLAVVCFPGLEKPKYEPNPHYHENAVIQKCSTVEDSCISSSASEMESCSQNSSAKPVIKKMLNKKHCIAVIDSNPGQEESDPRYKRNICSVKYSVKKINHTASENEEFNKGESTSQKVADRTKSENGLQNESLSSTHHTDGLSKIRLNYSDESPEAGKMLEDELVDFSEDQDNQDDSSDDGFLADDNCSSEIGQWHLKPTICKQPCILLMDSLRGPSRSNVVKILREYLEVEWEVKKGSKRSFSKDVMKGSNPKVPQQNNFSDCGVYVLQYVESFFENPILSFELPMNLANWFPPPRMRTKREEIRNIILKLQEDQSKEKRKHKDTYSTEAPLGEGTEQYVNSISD
AHR act: activators of human aryl hydrocarbon receptor. AHR-responsive luciferase reporter cells, luminescence. activation, % at 5 µM. 2.5% of 320,000 active. P35869; in the data active means activation above about 47%;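 further: 0% = vehicle wells and 100% = reference agonist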
SENP8 block-2: blocks the human protease SENP8. Q96LD8. purified SENP8, Z-RLRGG-aminoluciferin cleavage, luminescence. inhibition, % at 10 µM. 1.2% of 330,000 active; in the data active means inhibition above about 50%
SENP7 inh: blocks the human protease SENP7 | recombinant SENP7, Z-RLRGG-aminoluciferin luminescence, 40 min | inhibition, % at 5 µM | 1.5% of 330,000 active | AID 434973;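 active means inhibition above about 50% at the single test dose, limit read from the data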;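 further: plate controls were DMSO with enzyme for no effect and no enzyme buffer wells for full effect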
Active calls of the source: *; i = inactive; . = not tested or not shown.

SMILES	EBI2 block	SENP8 block-1	SENP6 block	AHR act	SENP8 block-2	SENP7 inh
CC(=O)N(c1ccccc1)c1nc(C)cc(C)c1C#N	-3	25	-9	18	-8	4
COc1ccc2nc(Nc3nc(CSc4nc5ccccc5s4)cc(=O)[nH]3)nc(C)c2c1	.	.	-9	2	-6	-8
Fc1ccc2nc(-c3ccccc3)ccc2c1	0	17	.	.	.	.
COC(=O)Cn1c2ccc(OC)cc2c2nc3ccccc3nc21	15	10	4	2	7	2
CC1=NN(c2ccc(C)cc2C)C(=O)C1C(c1ccccc1)C1C(=O)N(c2ccc(C)cc2C)N=C1C (stereo unspecified)	9	92*	10	1	5	15
O=C(c1ccc(NC(=O)C2(c3ccccc3)CCCC2)cc1)N1CCOCC1	-6	16	-49	-1	1	-6
Cc1cc(C)n2nc(C(=O)OCC(=O)Nc3ccc(C)c(S(=O)(=O)N4CCOCC4)c3)nc2n1	-2	7	3	0	-15	-9
CCOC(=O)/C(C#N)=C\c1ccc(OC)c(OC)c1	-3	-122	3	-1	-3	6
Fc1ccccc1-c1csc(=Nc2cccnc2)n1CCCn1ccnc1	-2	5	-17	70*	-4	-12
CCCn1c(C)cs/c1=N\C(=S)Nc1ccccc1	3	17	-16	48*	-6	0
NC(=S)N/N=C\c1ccccc1OCc1ccccc1	18	16	7	33	2	4
CC1CCN(c2ccc(-c3ccc(NC(=O)C(F)(F)F)cc3)nn2)CC1	7	-56	-5	50*	3	2
CCOC(=O)CSc1ccc(-c2nc3ccccc3[nH]2)cn1	5	i	27	14	-4	15
CCC(CC)C(=O)Nc1cc(C)c2c(=O)oc3ccccc3c2n1	-9	-19	-13	50*	16	-5
Cc1noc(C(=O)Nc2sc3c(c2C#N)CCC3)c1Cl	1	30	10	47*	15	-1
CCC(C)(C)NC(=O)C(c1ccc(F)cc1)N(Cc1ccccc1)C(=O)c1cnccn1 (stereo unspecified)	11	14	17	0	4	-8
O=C(NCCCn1cccn1)c1cc(COc2ccc(F)cc2Cl)on1	-4	5	-8	0	0	5
COc1ccc(C(=O)N[C@H](C(=O)OCC(=O)NC(=O)c2cccn2C)C(C)C)cc1	-3	8	4	1	0	6
COc1ccc(-c2nc(N/N=C(\C)c3ccc(O)cc3)c3ccccc3n2)cc1	-8	-206	30	49*	-3	8
CCn1nc(C)c(/C=N\NC(=O)c2cccc(OC)c2)c1C	-6	-2	12	49*	2	4
COc1ccc(S(=O)(=O)N2CCOC2CNC(=O)C(=O)NCCCN2CCOCC2)cc1C (stereo unspecified)	-1	-5	-11	3	1	-3
Cc1ccc(OCCNCC(O)COc2ccccc2)cc1 (stereo unspecified)	-7	16	-11	66*	-1	8
O=C(NC1CCCCC1)C(c1cc2ccccc2o1)N1CCOCC1 (stereo unspecified)	0	30	.	.	.	.
CCN(CC)c1ccc(/C=N/NC(=O)Cc2cccs2)cc1	0	-278	-35	25	-15	4
COc1ccc(CCNc2ncnc3sccc23)cc1OC	-15	-22	15	-12	-8	2
SMILES	EBI2 block	SENP8 block-1	SENP6 block	AHR act	SENP8 block-2	SENP7 inh
N#C/C(=C\c1ccccc1[N+](=O)[O-])c1nc(C2CC2)cs1	-8	14	-7	106*	-7	-5
O=C1C(Nc2ccccc2)=C/C(=N/S(=O)(=O)c2cccs2)c2ccccc21	16	83*	.	15	.	.
Cc1ccc(Cc2cnc(NC(=O)c3cccs3)s2)cc1	-16	-39	1	26	-19	0
COc1ccc(-c2nc(C)ncc2-c2ccccc2)c(O)c1	27	6	-22	10	-12	-9
Oc1c(N=Nc2ccccn2)ccc2ccccc12	36	21	94*	68*	96*	43
Oc1cccc(C=NCc2ccccc2)c1O	3	54*	0	-2	14	17
Oc1ccc(/C=N/N=C(c2ccccc2)c2ccccc2)c(O)c1O	10	34*	.	1	.	.
CC(=O)n1cc([C@@H]2C=C(C(=O)NCc3ccccc3)O[C@H](OCc3ccc(CO)cc3)C2)c2ccccc21	25	-47	-3	66*	-7	-2
CCN(CC)c1ccc(/C=N/NC(=S)NCc2ccc(OC)cc2)cc1	18	-355	8	49*	-4	2
